Results on 15 sequences are retold here after PMC3218832.

Targets include RELARELA (p65 homodimer) (Homo sapiens, UniProt Q04206 1-307); p50p50 homodimer (Homo sapiens, UniProt P19838 7-356); RELB subunit;p50 subunit (Homo sapiens;Homo sapiens, UniProt Q01201;P19838 120-401;7-356).
Common to all, as to assay: protein binding microarray; high values mean tight binding
Conditions in all cases: dsDNA, one strand shown

In a further experiment the target is T1, p52p52 homodimer (Homo sapiens, UniProt Q00653 4-332).
T1 sequence: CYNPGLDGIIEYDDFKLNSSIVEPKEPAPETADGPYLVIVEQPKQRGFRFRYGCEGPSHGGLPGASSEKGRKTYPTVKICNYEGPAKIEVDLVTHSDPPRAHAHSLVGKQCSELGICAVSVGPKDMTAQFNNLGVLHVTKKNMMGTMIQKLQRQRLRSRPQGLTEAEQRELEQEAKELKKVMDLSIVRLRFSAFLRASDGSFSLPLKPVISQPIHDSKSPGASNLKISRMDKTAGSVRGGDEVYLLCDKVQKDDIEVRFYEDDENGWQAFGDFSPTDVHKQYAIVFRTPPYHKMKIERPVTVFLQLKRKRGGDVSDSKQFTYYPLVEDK

The target of experiment [1] is RELA (p65) subunit of heterodimer;p50 subunit (Homo sapiens;Homo sapiens, UniProt Q04206;P19838 1-307;7-356).
Chain of RELA (p65) subunit of heterodimer;p50 subunit (Q04206 1-307, chain 1 of 2): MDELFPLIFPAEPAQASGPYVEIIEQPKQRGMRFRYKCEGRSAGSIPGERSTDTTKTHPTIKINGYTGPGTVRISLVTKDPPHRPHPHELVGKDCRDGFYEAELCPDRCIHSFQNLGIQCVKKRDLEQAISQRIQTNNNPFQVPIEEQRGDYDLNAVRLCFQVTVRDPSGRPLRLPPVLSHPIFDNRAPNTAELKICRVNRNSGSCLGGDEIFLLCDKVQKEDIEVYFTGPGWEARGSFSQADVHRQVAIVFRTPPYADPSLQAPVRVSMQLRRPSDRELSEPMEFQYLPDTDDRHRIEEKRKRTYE
Chain of RELA (p65) subunit of heterodimer;p50 subunit (P19838 7-356, chain 2 of 2): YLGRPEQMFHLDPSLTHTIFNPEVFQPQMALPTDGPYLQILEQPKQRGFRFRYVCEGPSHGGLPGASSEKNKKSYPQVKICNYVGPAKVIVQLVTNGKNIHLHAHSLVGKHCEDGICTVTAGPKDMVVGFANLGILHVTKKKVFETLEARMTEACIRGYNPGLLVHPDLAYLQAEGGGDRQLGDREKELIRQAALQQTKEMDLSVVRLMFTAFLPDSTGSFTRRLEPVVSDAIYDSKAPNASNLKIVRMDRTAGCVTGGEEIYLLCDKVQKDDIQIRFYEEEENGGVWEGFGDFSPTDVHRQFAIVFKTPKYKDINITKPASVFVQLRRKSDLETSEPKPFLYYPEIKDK
Experiment [2] has as its target RELA (p65) subunit of heterodimer;p52 subunit (Homo sapiens;Homo sapiens, UniProt Q04206;Q00653 1-307;4-332).
For another experiment, the target named is T2, RELB subunit;p52 subunit (Homo sapiens;Homo sapiens, UniProt Q01201;Q00653 120-401;4-332).
T2 sequence 1: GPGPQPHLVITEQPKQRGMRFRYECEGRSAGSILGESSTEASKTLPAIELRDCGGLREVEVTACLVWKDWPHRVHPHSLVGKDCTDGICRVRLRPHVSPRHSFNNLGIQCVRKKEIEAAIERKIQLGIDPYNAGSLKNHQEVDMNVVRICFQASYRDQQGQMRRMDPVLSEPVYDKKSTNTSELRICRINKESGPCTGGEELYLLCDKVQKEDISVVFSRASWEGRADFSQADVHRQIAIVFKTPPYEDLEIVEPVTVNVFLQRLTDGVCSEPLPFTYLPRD
T2 sequence 2: T1 sequence

For experiment [3], the target named is C-Rel subunit;p50 subunit (Homo sapiens;Homo sapiens, UniProt Q04864;P19838 1-285;7-356).
Experiment [4] has as its target T3, C-Rel subunit;p52 subunit (Homo sapiens;Homo sapiens, UniProt Q04864;Q00653 1-285;4-332).
T3 sequence 1: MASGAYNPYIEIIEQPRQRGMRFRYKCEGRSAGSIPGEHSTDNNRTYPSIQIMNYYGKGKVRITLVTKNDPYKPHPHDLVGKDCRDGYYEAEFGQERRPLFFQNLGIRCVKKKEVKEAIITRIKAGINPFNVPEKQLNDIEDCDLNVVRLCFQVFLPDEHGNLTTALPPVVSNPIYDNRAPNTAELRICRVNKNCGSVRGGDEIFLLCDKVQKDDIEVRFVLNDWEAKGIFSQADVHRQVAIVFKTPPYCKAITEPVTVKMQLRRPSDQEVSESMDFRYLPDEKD
T3 sequence 2: T1 sequence

Chain of RELARELA (p65 homodimer) (Q04206 1-307): as the sequence (Q04206 1-307, chain 1 of 2) above
Chain of p50p50 homodimer (P19838 7-356): as the sequence (P19838 7-356, chain 2 of 2) above

AGGTGCACCCC: the binding signal with RELARELA (p65 homodimer) is -0.368 z-score; in the experiment with p50p50 homodimer, 0.235 z-score; in the experiment with p52p52 homodimer it was 0.492 z-score; in experiment [1], 0.0923 z-score; in [2], 0.549 z-score; in the experiment with RELB subunit;p50 subunit, 0.107 z-score. Moreover, the binding signal with RELB subunit;p52 subunit was 0.61 z-score; in [3] it was -0.0192 z-score; in experiment [4], 0.815 z-score.

In the case of CAATTACCCCT, the binding signal with RELARELA (p65 homodimer) stood at 0.378 z-score; with p50p50 homodimer, 1.06 z-score; in the experiment with p52p52 homodimer, 0.863 z-score; in experiment [1], 0.727 z-score; in experiment [2], 1.01 z-score; with RELB subunit;p50 subunit, 0.941 z-score. The binding signal came to 1.38 z-score with RELB subunit;p52 subunit, 0.652 z-score in experiment [3] and 0.899 z-score in [4].

Consider CAAAGGCCCCC, for which the binding signal with RELARELA (p65 homodimer) was -1.53 z-score; with p50p50 homodimer, 0.336 z-score; with p52p52 homodimer, 0.0392 z-score; in [1], 0.041 z-score; in experiment [2], 0.0834 z-score; with RELB subunit;p50 subunit, 0.123 z-score. For the same sequence, the values for the binding signal (with RELB subunit;p52 subunit; in experiment [3]; in experiment [4]) were 0.14 z-score, -0.0908 z-score and 0.0137 z-score, respectively.

Turning to GAATGAGCCCT, the binding signal in the experiment with RELARELA (p65 homodimer) was -1.06 z-score; with p50p50 homodimer, -1.39 z-score; in the experiment with p52p52 homodimer, -0.606 z-score; in experiment [1], -0.778 z-score; in experiment [2] it was -0.989 z-score; in the experiment with RELB subunit;p50 subunit, -1.17 z-score. Moreover, the binding signal with RELB subunit;p52 subunit is -0.969 z-score; in experiment [3], -1.55 z-score; in experiment [4] it was -1.02 z-score.

As for GGGGGCGCCCT, the binding signal with RELARELA (p65 homodimer) worked out at 0.992 z-score; in the experiment with p50p50 homodimer, 0.922 z-score; with p52p52 homodimer it was 1.68 z-score; in experiment [1], 1.43 z-score; in [2], 1.58 z-score; in the experiment with RELB subunit;p50 subunit, 1.12 z-score. Moreover, the values for the binding signal (with RELB subunit;p52 subunit; in experiment [3]; in experiment [4]) were 1.33 z-score, 0.776 z-score and 1.34 z-score, respectively.

For the sequence CGAGAGCCCCT, the binding signal is -0.807 z-score with RELARELA (p65 homodimer); 0.741 z-score in the experiment with p50p50 homodimer; 0.297 z-score in the experiment with p52p52 homodimer; 0.363 z-score in experiment [1]; 0.418 z-score in experiment [2]; 0.502 z-score with RELB subunit;p50 subunit. In addition, the figures for the binding signal (with RELB subunit;p52 subunit; in experiment [3]; in experiment [4]) were 0.576 z-score, 0.0988 z-score and 0.379 z-score, respectively.

Turning to CAGGGGTTCCT, the binding signal is -0.143 z-score with RELARELA (p65 homodimer); 0.529 z-score with p50p50 homodimer; 0.77 z-score in the experiment with p52p52 homodimer; -0.0941 z-score in experiment [1]; 0.55 z-score in experiment [2]; -0.0145 z-score in the experiment with RELB subunit;p50 subunit. For the same sequence, the binding signal in the experiment with RELB subunit;p52 subunit is 0.388 z-score; in experiment [3], -0.324 z-score; in experiment [4] it was 0.485 z-score.

As for CGGGGACCCCT, the binding signal with RELARELA (p65 homodimer) was -0.0408 z-score; with p50p50 homodimer, 0.724 z-score; with p52p52 homodimer, 0.639 z-score; in experiment [1] it was 0.43 z-score; in [2], 0.693 z-score; with RELB subunit;p50 subunit it was 0.578 z-score. Moreover, the binding signal in the experiment with RELB subunit;p52 subunit was 0.906 z-score; in experiment [3], 0.478 z-score; in experiment [4], -0.0336 z-score.

Take AGATTCCTCCC: the binding signal with RELARELA (p65 homodimer) is 0.213 z-score; in the experiment with p50p50 homodimer, -0.426 z-score; with p52p52 homodimer, -0.138 z-score; in experiment [1], -0.135 z-score; in experiment [2], -0.146 z-score; in the experiment with RELB subunit;p50 subunit it was -0.305 z-score. Besides, the binding signal in the experiment with RELB subunit;p52 subunit was -0.191 z-score; in experiment [3] it was 0.176 z-score; in experiment [4] it was -0.118 z-score.

In the case of CAGAAAGTCCT, the binding signal in the experiment with RELARELA (p65 homodimer) is 1.03 z-score; with p50p50 homodimer, -0.724 z-score; in the experiment with p52p52 homodimer, -0.508 z-score; in [1], -0.351 z-score; in experiment [2], -0.61 z-score; with RELB subunit;p50 subunit it was -0.693 z-score. The binding signal is -0.785 z-score with RELB subunit;p52 subunit, -0.362 z-score in experiment [3] and -0.371 z-score in experiment [4].

As to AAATTGTCCCT, the binding signal with RELARELA (p65 homodimer) is 0.833 z-score; in the experiment with p50p50 homodimer it was 1.43 z-score; with p52p52 homodimer, 1.92 z-score; in experiment [1], 1.28 z-score; in [2], 1.26 z-score; with RELB subunit;p50 subunit it was 1.61 z-score. Moreover, the values for the binding signal (with RELB subunit;p52 subunit; in experiment [3]; in experiment [4]) were 1.7 z-score, 1.14 z-score and 1.11 z-score, respectively.

As to CAAAAGACCCT, the binding signal with RELARELA (p65 homodimer) is -0.503 z-score; in the experiment with p50p50 homodimer it was 0.305 z-score; with p52p52 homodimer, -0.0206 z-score; in experiment [1], 0 z-score; in experiment [2], 0.196 z-score; with RELB subunit;p50 subunit, -0.111 z-score. Also, the results for the binding signal (in the experiment with RELB subunit;p52 subunit; in [3]; in experiment [4]) were -0.0281 z-score, -0.615 z-score and 0.0358 z-score, respectively.

Turning to GAGTTCTCCCC, the binding signal in the experiment with RELARELA (p65 homodimer) was determined as 0.519 z-score; with p50p50 homodimer, 1.01 z-score; with p52p52 homodimer, 0.732 z-score; in experiment [1], 1.01 z-score; in experiment [2] it was 1.01 z-score; in the experiment with RELB subunit;p50 subunit, 1.23 z-score. The binding signal came out at 1.07 z-score with RELB subunit;p52 subunit, 1.15 z-score in experiment [3] and 0.673 z-score in experiment [4].

For the sequence CGGGATGCCCC, the binding signal in the experiment with RELARELA (p65 homodimer) turned out to be 1.39 z-score; in the experiment with p50p50 homodimer it was 0.572 z-score; with p52p52 homodimer, 2.24 z-score; in experiment [1], 1.51 z-score; in experiment [2] it was 1.6 z-score; in the experiment with RELB subunit;p50 subunit it was 1.24 z-score. In addition, the values for the binding signal (in the experiment with RELB subunit;p52 subunit; in experiment [3]; in [4]) were 1.28 z-score, 0.949 z-score and 1.61 z-score, respectively.

Turning to CGAGGCATCCC, the binding signal in the experiment with RELARELA (p65 homodimer) is -0.716 z-score; with p50p50 homodimer it was -1.34 z-score; in the experiment with p52p52 homodimer, -0.635 z-score; in experiment [1] it was -1.05 z-score; in [2], -0.831 z-score; with RELB subunit;p50 subunit, -0.973 z-score. In addition, the binding signal with RELB subunit;p52 subunit is -0.906 z-score; in [3], -1.02 z-score; in [4] it was -0.807 z-score.
